# The supplement of paper PMC3334620
# Over roughly 33,000 sequences, “E-score (-0.5 to 0.5)” has its median near -0.041; the highest 2% begin near 0.37. The sample as a whole holds a higher share of the highest values than the screen did.
# Biological target: T1, Ecm22 (UniProt Q05958)
# T1 sequence: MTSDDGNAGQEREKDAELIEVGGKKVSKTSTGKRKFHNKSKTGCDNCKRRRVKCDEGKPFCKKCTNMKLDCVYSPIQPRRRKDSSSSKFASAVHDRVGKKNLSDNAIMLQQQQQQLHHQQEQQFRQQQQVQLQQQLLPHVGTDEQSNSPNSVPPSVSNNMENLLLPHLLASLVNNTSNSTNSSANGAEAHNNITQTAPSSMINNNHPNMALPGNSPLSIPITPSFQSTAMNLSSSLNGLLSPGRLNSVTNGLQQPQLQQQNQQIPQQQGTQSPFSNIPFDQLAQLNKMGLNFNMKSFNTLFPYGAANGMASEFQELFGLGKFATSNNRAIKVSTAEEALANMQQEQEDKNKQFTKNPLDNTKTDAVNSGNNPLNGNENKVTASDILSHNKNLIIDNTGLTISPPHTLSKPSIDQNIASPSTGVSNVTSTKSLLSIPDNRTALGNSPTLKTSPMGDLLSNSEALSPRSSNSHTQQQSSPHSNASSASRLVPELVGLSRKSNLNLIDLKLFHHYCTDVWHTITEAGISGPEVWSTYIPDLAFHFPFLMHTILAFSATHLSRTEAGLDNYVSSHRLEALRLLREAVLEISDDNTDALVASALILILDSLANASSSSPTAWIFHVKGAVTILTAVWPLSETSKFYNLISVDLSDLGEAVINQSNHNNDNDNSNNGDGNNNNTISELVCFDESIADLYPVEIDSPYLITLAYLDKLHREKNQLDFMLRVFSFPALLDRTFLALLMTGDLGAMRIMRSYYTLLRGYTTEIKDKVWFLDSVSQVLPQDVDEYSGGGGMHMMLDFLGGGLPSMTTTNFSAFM
# Test: PBM E-score (8-mer binding enrichment) (E-score (-0.5 to 0.5)); higher = stronger / more preferred TF binding
# Conditions: protein concentration: 200 nM; construct: GST-full length
# Protocol: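 Universal 'all 10-mer' protein binding microarrays (Agilent AMADID 015681) probed with GST-tagged S. cerevisiae TFs (full-length or DBD) made by in vitro transcription/translation (PURExpress), about 100-200 nM. Bound TF was detected with fluorescent anti-GST. Each ungapped 8-mer (which stands for itself and its reverse complement) is scored by the PBM enrichment score (E-score), a modified Wilcoxon-Mann-Whitney statistic from -0.5 to +0.5, computed with the Universal PBM Analysis Suite. Scale: above 0.35 generally sequence-specific binding.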
row,Sequence,PBM E-score
1,ATCGTAGC,0.385
2,ACACGACC,0.186
3,ATTTGCGG,0.0753
4,CCGAGGGC,0.203
5,CGTTCCCA,0.443
6,ACTACTAG,-0.0821
7,CGGGTCGC,0.187
8,ATCGTACA,0.465
9,GGTCGTAA,0.417
10,AGCAGGGC,-0.0233
11,ATTACGAC,0.367
12,AGCTACGG,0.112
13,GCGAAGCA,0.0616
14,CCGGAACC,-0.0325
15,ATTTGGCC,-0.258
16,CACAGTTC,-0.0557
17,AGTACGTG,0.142
18,AAATCCTG,0.015
19,CGTGTTCA,0.0358
20,AACCCGAG,0.267
21,ATGAGGTG,-0.127
22,ACCGACAT,0.217
23,CATACGGC,0.3
24,AGCGTTCA,-0.121
25,ATCTCGTC,0.158

row,Sequence,PBM E-score
1,AGATGAAG,-0.13
2,AAAGAGTT,-0.264
3,GATCGGGA,0.0412
4,CTAGAACA,-0.0457
5,GAACGAAA,0.43
6,CATACCCC,-0.0887
7,CCCGCAAA,0.148
8,ATGGAACC,-0.0738
9,GGATCGTA,0.434
10,TCTCGTAA,0.438
11,TAATCGAA,0.134
12,GAAGTGTC,-0.055
13,AGCTGCCA,-0.171
14,GCGGTAAA,0.173
15,CACCTTAC,-0.0784
16,GGCGTTGA,-0.126
17,GATTTCCA,-0.146
18,TCGCACCA,0.324
19,ATATCAAG,0.0598
20,GGTCGTTA,0.339
21,CATGTACA,-0.0676
22,ACAATCCT,-0.0917
23,TATCGTAA,0.363
24,CTCGTTGC,0.445
25,CGGCATCA,0.0766

row,Sequence,PBM E-score
1,ACGAGGGG,0.365
2,AACGACAC,0.421
3,AACGAAGC,0.437
4,GGTATGGA,-0.15
5,CCGAGGCA,0.0444
6,ACGGTCAA,0.297
7,AGTCGTCA,-0.236
8,CCGAGAAC,0.204
9,ATACGACA,0.469
10,ACACGAAC,0.237
11,AGGTATTA,-0.0627
12,AGTTCTGC,0.17
13,AGTTGTCA,-0.0616
14,TGAGGTAA,-0.264
15,GCCACTCA,-0.196
16,ATACGGCC,0.388
17,TACGAGCA,0.467
18,CACGTCCG,-0.21
19,ATGAACGG,0.262
20,AACGAGAC,0.451
21,CGTTTACC,0.435
22,ACACGATC,0.0695
23,ATCGCCGA,0.00202
24,CAGGCTTA,-0.245
25,ACCCGTCT,-0.0476

row,Sequence,PBM E-score
1,CGGGACAC,-0.0319
2,AGCCCTGG,-0.233
3,AGTGGGCG,-0.167
4,CTTCGTTA,0.303
5,ACGAGGCA,0.401
6,CCTCGGAC,0.246
7,AACTCGTA,0.47
8,AATGTACG,0.331
9,CGAGGACA,0.0726
10,ACAACGAG,0.288
11,ATGCAAGG,-0.193
12,CAGATTTA,0.156
13,GCGTCGCA,0.23
14,GCACGAGA,0.127
15,ACTACGAT,0.182
16,GACGATTA,0.0551
17,ATTCGTAA,0.405
18,AAGTACCG,0.152
19,AACCCTTG,-0.0616
20,CCATACGC,0.218
21,CGTACATA,0.414
22,AGGTGAAC,0.0634
23,GCATACAA,0.0278
24,GGCTAGTA,-0.00889
25,AGGAGAAA,-0.281

row,Sequence,PBM E-score
1,AAACGGCA,0.294
2,ACGTTCCA,0.214
3,AAAGGTCG,0.00556
4,GGATCCCC,-0.0315
5,AGTATACC,0.0306
6,TATTACGA,0.389
7,CTCGCATC,0.304
8,AAGACGGG,-0.114
9,AAACCCGA,0.279
10,ACCCGAAA,0.14
11,ATGGTTAG,-0.0935
12,GGTTTAAC,0.0725
13,GCTACGAC,0.426
14,AATCGCCC,-0.0815
15,GTCGCAGA,0.123
16,GTTTACTA,0.182
17,GACTCGCA,0.151
18,CAGTTCCG,0.14
19,GTTTACAA,0.19
20,AGACTCAC,-0.22
21,CAACGATC,0.175
22,AATACCGT,0.197
23,CATATCCA,-0.0799
24,GCGTTTCA,-0.0209
25,CGTCGTTC,0.479

row,Sequence,PBM E-score
1,ATCGAGAG,0.0766
2,CGTATAAG,0.466
3,AACGAGCA,0.46
4,AACGTACA,0.204
5,GCAAACGC,0.0881
6,AGTACGGC,0.339
7,AAGGGCTG,-0.377
8,CGTTCAAA,0.361
9,CGTTAAGA,0.222
10,CATACGAA,0.451
11,AAGAACGT,0.101
12,ATTGAGGA,-0.0867
13,AGTCAATG,-0.0767
14,ACACGGGA,0.0892
15,GCCTCGCA,0.205
16,GAAATTGC,0.0049
17,AAGCGGTA,0.145
18,ATATCGTG,0.147
19,AGATAGGG,-0.127
20,AGCCAATG,-0.141
21,ATGCAGAC,-0.0112
22,CCTCTAAA,-0.193
23,GACGTATA,0.365
24,AACGAAGG,0.398
25,AGTACGCA,-0.0459

row,Sequence,PBM E-score
1,CGTATAGA,0.458
2,TCGTTCCA,0.475
3,GGTATTTA,-0.00022
4,CCCCGTAA,0.211
5,GGAGTGCA,0.0316
6,GATTCGTA,0.45
7,GGGTACCA,-0.317
8,GTACGGGA,0.419
9,TGGGTGAA,0.0282
10,CCGTACAA,0.4
11,GATGAGGA,-0.0394
12,CTGCGGGC,-0.163
13,ATCAAGGG,-0.149
14,ACGATCGT,0.43
15,ACTACGGC,-0.0479
16,GTGGCGTA,0.042
17,AACGAACT,0.354
18,AGGACCCT,-0.235
19,CGTACGAA,0.448
20,AAGTCGTA,0.433
21,ACTACGAA,0.25
22,AGACGGTA,-0.121
23,CTTGGACC,-0.134
24,CACGTTTA,0.256
